Screens from PubChem BioAssay.
Pf growth 96h: inhibits malaria parasite growth, 96 h; P. falciparum luciferase reporter growth, 96 h; Potency, µM (series often up to 28.7 µM), without a hit: top-dose activity change, negative = inhibition, usual class: inhibitors; hit rate 6.9% among 320,000; AID 504834; note: potency is the fitted concentration of half-maximal effect; % is set by controls: 0 for no effect and ±100 for the full control effect
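Two-generation exposure (96 h) targets delayed-death phenotype. Reporter parasites carrying integrated firefly luciferase, in red cells at 2% hematocrit and 0.05% parasitemia final, kept at 37 C, 5% CO2; luminescence loss indicates inhibition.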
LmPK inhibitor: LmPK (Leishmania mexicana) enzyme inhibition | Q27686 | Potency, µM (doses to about 57.5 µM), inactives show top-dose activity change, negative = inhibition, actives largely listed as inhibitors | purified LmPK, Kinase-Glo ATP luminescence, 1 h | hit rate 0.37% among 290,000; note: potency is the fitted concentration of half-maximal effect; % is set by controls: 0 for no effect and ±100 for the full control effect
Target sequence (Q27686 whole entry, looked up): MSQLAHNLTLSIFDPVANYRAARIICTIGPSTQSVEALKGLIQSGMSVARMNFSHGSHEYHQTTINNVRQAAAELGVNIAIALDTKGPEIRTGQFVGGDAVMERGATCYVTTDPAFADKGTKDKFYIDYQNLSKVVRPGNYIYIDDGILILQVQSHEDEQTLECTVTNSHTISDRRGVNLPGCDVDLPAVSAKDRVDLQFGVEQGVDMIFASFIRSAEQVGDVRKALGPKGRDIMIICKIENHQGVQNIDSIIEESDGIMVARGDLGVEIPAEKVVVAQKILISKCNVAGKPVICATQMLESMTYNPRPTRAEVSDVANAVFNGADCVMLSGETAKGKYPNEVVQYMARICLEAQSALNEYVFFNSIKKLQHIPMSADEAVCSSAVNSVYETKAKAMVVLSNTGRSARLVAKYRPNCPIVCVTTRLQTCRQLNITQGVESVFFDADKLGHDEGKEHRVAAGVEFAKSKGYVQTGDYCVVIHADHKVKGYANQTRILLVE
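Kinase-Glo luminescence read after 1 h RT reaction of 0.1 nM LmPK with 0.5 mM PEP and 0.1 mM ADP. Activity scaled between uninhibited and enzyme-free controls.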
CHX counter: counter-screen for Shiga toxin inhibitors: cycloheximide protein synthesis inhibition; cell reporter, cycloheximide protein synthesis inhibition counterscreen; AID 2314; hit rate 12% among 300,000; max response, %; in the data active = max response mostly above about 13%, no sharp cut-off; inactive = mostly below about 14%; note: read at 38.3 µM for the half of the compounds with a filed dose; 0% is about no effect
Shiga toxin inh: Shiga toxin inhibition | Vero cells, Shiga toxin protein synthesis inhibition reporter | inhibition, % at 38.7 µM | hit rate 9.2% among 290,000; in the data active = inhibition mostly above about 28%, no sharp cut-off; inactive = mostly below about 43%; note: 0% is about no effect
Pf growth 48h: P. falciparum growth inhibition at 48 hours (one generation); Potency, µM (doses to about 28.7 µM), inactives show at the top dose activity change, negative = inhibition, actives largely listed as inhibitors; P. falciparum luciferase growth in erythrocytes, 48 h; AID 504832; hit rate 5.9% among 310,000; note: potency is the fitted concentration of half-maximal effect; % is set by controls: 0 for no effect and ±100 for the full control effect
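A one-generation exposure of luciferase-tagged malaria parasites in RPMI 1640/Albumax erythrocyte culture, 37 C and 5% CO2. Inhibition is inferred from decreased luminescence after adding detection reagent.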
Numbers without * were called inactive; i = inactive; ? = inconclusive; / = no result given. An excerpt weighted towards active compounds, which were near 22% of everything screened. Unless noted, calls come from the whole dose curve; as a rule, active = well fitted inhibition curve with a large enough effect; inconclusive = small, poorly fitted or top-dose-only effect, or another doubt; inactive = no such curve, though single readings can be large or run the other way.

SMILES | Pf growth 96h | LmPK inhibitor | CHX counter | Shiga toxin inh | Pf growth 48h
COc1cc(-c2cccs2)cc(=O)c2c(C)oc(C)c12 | 12µM* | 1% | -4 | 27 | ?
Cc1ccc(C(C)C)c(OCC(=O)Nc2ccccc2N2CCN(C)CC2)c1 | 24% | 7% | -3 | -29 | 6.6µM*
CN(Cc1ccc2nonc2c1)Cc1nc(CC2CC2)no1 | 2.3µM* | -3% | -1 | 3 | 39%
COc1ccccc1N1CCN(C(C)C(=O)Nc2ccc(S(=O)(=O)N3CCOCC3)cc2)CC1 (configuration not stated) | ? | 1% | 1 | 19 | 35%
Nc1nc(Nc2ccccc2F)nc(N2CCCC2)c1[N+](=O)[O-] | 127% | 0% | 51* | 107* | 100%
O=C1CCN(Cc2ccc(O)cc2)CCN1CCO | -9% | 6% | -2 | -5 | 38%
N#Cc1nc(-c2ccc(OCc3ccc(Cl)cc3)cc2)oc1NCc1cccnc1 | ? | -6% | 35* | 75* | -6%
CC(=O)N1CCc2cc(N=NC3=C(O)CCCC3=O)ccc21 | 27% | -10% | 31* | 92* | 31%
CCC(=O)Nc1nc(C)c(-c2csc(Nc3ccc(C(=O)O)cc3)n2)s1 | -47% | -3% | -1 | 5 | 0%
COc1ccc(CCNC(=O)Nc2cc(F)c(F)cc2Cl)cc1OC | 151% | 0% | 6 | 0 | -29%
O=C(Cc1ccc(Cl)cc1)Nc1ccc(N2CCCC2)cc1 | / | 8% | 5 | 6 | 16%
CC(C)/C(=N/Nc1ccccc1[N+](=O)[O-])c1ccccc1 | 8.3µM* | -4% | 27* | 48* | 7%
COC(=O)N/N=C/c1cc(C)n(-c2ccc(Br)cc2)c1C | ? | 6% | 9 | 22 | ?
Cc1cc(C)nc(NNC(=O)c2ccccc2O)n1 | -23% | 0% | -4 | -2 | 11%
COCC1CCCN(C(=O)c2ccc3nc(Cc4cccc(Cl)c4)oc3c2)C1 (configuration not stated) | 34% | -3% | 42* | 89* | 1%
O=C(Nc1ccc2oc(-c3ccncc3)nc2c1)c1ccc2c(c1)OCO2 | 4% | 0% | -1 | -9 | 3%
CCOC(=O)[C@@H]1[C@H]2COc3ccc(Br)cc3[C@@H]2N2C(=O)N(c3ccccc3)C(=O)[C@]12C | -24% | 1% | -2 | -5 | ?
COC(=O)/C=C/c1ccc2c(c1)OCO2 | -2% | -1% | 22* | 83* | ?
CN1CCN(C(=S)c2ccc(-c3cccc([N+](=O)[O-])c3)o2)CC1 | 206% | -2% | 51* | 102* | 231%
O=C(Cn1cnc2c(nnn2Cc2ccccc2F)c1=O)NCC1CCCO1 (configuration not stated) | 8% | 5% | 5 | 13 | 4%
Cc1ccc(C(=O)COC(=O)c2ccco2)cc1C | 25% | -10% | 49* | 88* | 6%
CSc1nc(N)nc(SCC(=O)Nc2cccc(F)c2)c1C#N | -6% | 3% | 28 | 77* | ?
CSCC[C@H](NC(=O)N1CCn2c1nc1ccccc12)C(=O)NCc1ccc(F)cc1 | 12µM* | 6% | 5 | 11 | ?
Nc1nc(SCc2c(Cl)cccc2Cl)n[nH]1 | 1.3µM* | 12% | -2 | -8 | /
CC(=O)c1cccc(NC(=S)NCc2ccccc2)c1 | 34% | 0% | -1 | -2 | 0%
SMILES | Pf growth 96h | LmPK inhibitor | CHX counter | Shiga toxin inh | Pf growth 48h
COCC(C)NCc1cccc2ccccc12 (configuration not stated) | 4.7µM* | -4% | -2 | -10 | 17%
Cc1cccc(OCC(=O)NCc2nc(-c3ccccc3)no2)c1 | ? | -2% | 0 | 1 | -1%
COc1ccc(NC(=O)NCc2ccncc2)cc1 | 228% | -1% | -1 | -22 | 47%
CC1=NN(c2ccccc2)C(=O)/C1=C/c1ccc[nH]1 | -11% | 1% | 21* | 78* | 13%
COc1ccc(OCc2ccc(C(=O)NN)cc2)cc1 | 65% | 10% | 1 | -1 | /
CC1CCC(=C(C#N)c2nc(-c3cc4ccccc4oc3=O)cs2)CC1 (configuration not stated) | 0% | 3% | 23* | 30* | ?
COc1ccc(N2CCN(C(CNS(=O)(=O)c3ccccc3)c3ccccc3)CC2)cc1 (configuration not stated) | -12% | -5% | -3 | 11 | -21%
CCCOC(=O)C1=C(C)NC2=C(C(=O)CCC2)C1c1cccc(OC)c1OC (configuration not stated) | 8.3µM* | 0% | 4 | -8 | 14%
Cc1cc(Nc2cccc(Cl)c2)nc(NCc2ccccc2)n1 | 0.47µM* | 1% | -2 | -10 | 0.74µM*
Cc1cccc(NC(=O)CCN2CCC(C(N)=O)CC2)c1 | 6.6µM* | -1% | -4 | -24 | 22%
CCOc1ccc2[nH]cc(C(=O)NCc3ccc(F)cc3)c(=O)c2c1 | 0% | -4% | -1 | -2 | ?
Cc1ccc(C(=O)Nc2ccc3cn[nH]c3c2)cc1S(=O)(=O)N1CCCCC1 | / | 6% | 38* | 76* | -9%
COc1ccc2c(=O)c(C(=O)NCc3ccccc3)c[nH]c2c1 | ? | 2% | 7 | 15 | ?
Cc1cccn2c(=O)c3cc(C(=O)NCCc4ccccc4)c(=N)n(CC4CCCO4)c3nc12 (configuration not stated) | 29% | 1% | -1 | -6 | 2.3µM*
Cc1ccc(-c2cc(C(=O)N/N=C/c3c(C)nn(-c4ccccc4)c3C)[nH]n2)cc1 | 6.6µM* | 0% | 7 | 32 | 12µM*
C/C(CC(=O)N1CCN(C=O)CC1)=N\NC(=O)c1cccc([N+](=O)[O-])c1 | 10% | -2% | 11 | 48 | 19%
COC(=O)c1ccc(C2CC(=O)NC3=C2C(=O)CCC3)cc1 (configuration not stated) | ? | 4% | -1 | -7 | 50%
CCOP(=O)(OCC)C(O)c1cc(OC)c(OC)c(OC)c1 (configuration not stated) | 39% | 4% | -2 | 10 | -15%
Cc1ccc(N(C(=O)c2ccc(S(=O)(=O)N3CCOCC3)cc2)C2C=CS(=O)(=O)C2)cc1 (configuration not stated) | 8.3µM* | 0% | -1 | -12 | -11%
